Experimental data as given in PubChem BioAssay (NCATS).
Values joined by “and” are separate entries in the source; they are usually repeats but may differ in a detail not shown here. Identical values can stand only once. Results filed as inconclusive are left out. Values without a mark were called inactive. Active and inactive are the calls of the source. Unless noted, calls follow the shape of the full dose curve. Numbered stars: 1 amine (or outer) side, 2 acyl side, 3 side chain; on linkers, the order of the positions; unused ones are H or OH. Bridge positions count the residues as written; N and C are the ends. Square brackets hold non-standard residues; d marks the D form. Peptide text beside a SMILES is read from it. I, II: the chains in the order shown. Actinocin(9to1) = Cc1c2oc3c(C)ccc(C(=O)[*:1])c3nc-2c(C(=O)[*:2])c(N)c1=O; NMeV = CN[C@H](C(=O)O)C(C)C; Sar = CNCC(=O)O
% is scaled to controls: 0 for no effect and ±100 for the full control effect; potency is read from the fitted curve at half-maximal effect.

Tested on: not listed separately
Test: qHTS for Inhibitors of the Functional Ribonucleoprotein Complex (vRNP) of Lymphocytic Choriomeningitis Arenaviruses (LCMV): Viability assay - alamar blue signal for LCMV Primary Screen (AID 1347085; calls by dose curve; tested in HEK293 reporter line; also: nearly all actives have a fitted effect of over 80% in size)
Conditions: alamar blue viability counter-screen, LCMV vRNP screen cells; series mostly up to 57.5 µM; activity change, negative = lower viability: at the top concentration
In the case of `CCCCOCCOCCOCc1cc2c(cc1CCC)OCO2`, the Potency is reported as “inactive”.
With `CN(C)CCC=C1c2ccccc2CCc2ccccc21` the Potency was “inactive”.
For `CN/C(=C\[N+](=O)[O-])NCCSCc1ccc(CN(C)C)o1`, the Potency was “inactive”.
With `CC[C@@]1(O)C(=O)OCc2c1cc1n(c2=O)Cc2cc3c(CN(C)C)c(O)ccc3nc2-1` the Potency was 1.72 µM (active).
In the case of `CCCCC1=NC2(CCCC2)C(=O)N1Cc1ccc(-c2ccccc2-c2nn[nH]n2)cc1`, the “activity change, negative = lower viability” value is reported as -16.4%.
For `COc1ccc([C@@H]2Sc3ccccc3N(CCN(C)C)C(=O)[C@@H]2OC(C)=O)cc1`, the Potency was “inactive”.
With `CN(C)CCOC(c1ccc(Cl)cc1)c1ccccn1` (stereo unspecified) the “activity change, negative = lower viability” value was 2.66%.
With `CCCCCOC(=O)Nc1nc(=O)n([C@@H]2O[C@H](C)[C@@H](O)[C@H]2O)cc1F` the “activity change, negative = lower viability” value was 0.888%.
With `O[C@@H](c1cc(C(F)(F)F)nc2c(C(F)(F)F)cccc12)[C@H]1CCCCN1` the “activity change, negative = lower viability” value was -56.4%.
For `C=C[C@H]1CN2CC[C@H]1C[C@@H]2[C@@H](O)c1ccnc2ccc(OC)cc12`, the “activity change, negative = lower viability” value was 2.59%.
With `Cc1cccc(C)c1OCC(C)N` (stereo unspecified) the Potency was “inactive”.
With `Cc1ccc(S(=O)(=O)NC(=O)NN2CCCCCC2)cc1` the Potency was “inactive”.
In the case of `O=C(O)c1cn(C2CC2)c2cc(N3CCNCC3)c(F)cc2c1=O`, the Potency is reported as “inactive”.
With `CCN(CCO)CCCC(C)Nc1ccnc2cc(Cl)ccc12` (stereo unspecified) the Potency was “inactive”.
For `CN1C(=O)CC(C)(c2ccccc2)C1=O` (stereo unspecified), the “activity change, negative = lower viability” value was 4.93%.
With `CC[C@@H](CO)NCCN[C@@H](CC)CO` the “activity change, negative = lower viability” value was 0.384%.
In the case of `CCC(=O)O[C@H]1[C@H](O[C@@H]2[C@@H](C)[C@H](O[C@H]3C[C@@](C)(OC)[C@@H](O)[C@H](C)O3)[C@@H](C)C(=O)O[C@H](CC)[C@@](C)(O)[C@H](O)[C@@H](C)C(=O)[C@H](C)C[C@@]2(C)O)O[C@H](C)C[C@@H]1N(C)C`, the “activity change, negative = lower viability” value is reported as 3.81%.
For `Cc1ncc([N+](=O)[O-])n1CCO`, the Potency was “inactive”.
In the case of `N[C@@H](C(=O)N[C@@H]1C(=O)N2C(C(=O)O)=C(Cl)CS[C@H]12)c1ccccc1`, the Potency is reported as “inactive”.
With `CCn1cc(C(=O)O)c(=O)c2cc(F)c(N3CCNCC3)cc21` the Potency was “inactive”.
For `Cc1ccc(O)c([C@H](CCN(C(C)C)C(C)C)c2ccccc2)c1`, the “activity change, negative = lower viability” value was -8.52%.
With `N=c1nc(N2CCCCC2)cc(N)n1O` the Potency was “inactive”.
For `Cc1c2oc3c(C)ccc(C(=O)N[C@@H]4C(=O)N[C@H](C(C)C)C(=O)N5CCC[C@H]5C(=O)N(C)CC(=O)N(C)[C@@H](C(C)C)C(=O)O[C@@H]4C)c3nc-2c(C(=O)N[C@@H]2C(=O)N[C@H](C(C)C)C(=O)N3CCC[C@H]3C(=O)N(C)CC(=O)N(C)[C@@H](C(C)C)C(=O)O[C@@H]2C)c(N)c1=O` (I: T[dV]P[Sar][NMeV] / II: T[dV]P[Sar][NMeV]; ester I:1-I:C, II:1-II:C; linker I:N-II:N via Actinocin(9to1)), the “activity change, negative = lower viability” value was -135%.
For `CN1CC(=O)N/C1=N/C(=O)Nc1cccc(Cl)c1`, the Potency was “inactive”.
In the case of `Cc1oncc1C(=O)Nc1ccc(C(F)(F)F)cc1`, the “activity change, negative = lower viability” value is reported as -7.16%.
With `C[C@H]1O[C@H](O[C@H]2[C@H](O)[C@@H](O)[C@@H](O[C@H]3[C@H](O)[C@@H](O)[C@H](O)O[C@@H]3CO)O[C@@H]2CO)[C@H](O)[C@@H](O)[C@@H]1N[C@H]1C=C(CO)[C@@H](O)[C@H](O)[C@H]1O` the “activity change, negative = lower viability” value was 3.96%.
For `COC(=O)[C@H]1[C@H]2C[C@@H]3c4[nH]c5cc(OC)ccc5c4CCN3C[C@H]2C[C@@H](OC(=O)c2cc(OC)c(OC)c(OC)c2)[C@@H]1OC`, the Potency was “inactive”.
In the case of `CC[C@@H]([C@H](C)O)n1ncn(-c2ccc(N3CCN(c4ccc(OC[C@@H]5CO[C@@](Cn6cncn6)(c6ccc(F)cc6F)C5)cc4)CC3)cc2)c1=O`, the “activity change, negative = lower viability” value is reported as 13.3%.
With `CC1(C)S[C@@H]2[C@H](NC(=O)C(C(=O)O)c3ccccc3)C(=O)N2[C@H]1C(=O)O` (stereo partly specified) the “activity change, negative = lower viability” value was -1.96%.
In the case of `C=C(CC)C(=O)c1ccc(OCC(=O)O)c(Cl)c1Cl`, the “activity change, negative = lower viability” value is reported as 0.209%.
With `CC1=NS(=O)(=O)c2cc(Cl)ccc2N1` the Potency was “inactive”.
In the case of `OC(CCN1CCCC1)(c1ccccc1)C1CCCCC1` (stereo unspecified), the “activity change, negative = lower viability” value is reported as 6.23%.
In the case of `COc1ccccc1OCCNCC(O)COc1cccc2[nH]c3ccccc3c12` (stereo unspecified), the Potency is reported as “inactive”.
For `NC(=O)N1c2ccccc2CC(=O)c2ccccc21`, the Potency was “inactive”.
With `CC(C)C[C@H](NC(=O)[C@H](CCc1ccccc1)NC(=O)CN1CCOCC1)C(=O)N[C@@H](Cc1ccccc1)C(=O)N[C@@H](CC(C)C)C(=O)[C@@]1(C)CO1` the Potency was 0.544 µM (active).
For `O=C(O)CCCc1ccccc1`, the “activity change, negative = lower viability” value was -0.243%.
In the case of `CN(C)C(=N)N=C(N)N`, the “activity change, negative = lower viability” value is reported as 18.1%.
In the case of `CCCC(=O)Nc1ccc(OCC(O)CNC(C)C)c(C(C)=O)c1` (stereo unspecified), the “activity change, negative = lower viability” value is reported as 15.4%.

Molecular target: Nucleoprotein (Lymphocytic choriomeningitis virus (strain Armstrong)) (UniProt P09992)
Sequence (P09992 whole entry, looked up): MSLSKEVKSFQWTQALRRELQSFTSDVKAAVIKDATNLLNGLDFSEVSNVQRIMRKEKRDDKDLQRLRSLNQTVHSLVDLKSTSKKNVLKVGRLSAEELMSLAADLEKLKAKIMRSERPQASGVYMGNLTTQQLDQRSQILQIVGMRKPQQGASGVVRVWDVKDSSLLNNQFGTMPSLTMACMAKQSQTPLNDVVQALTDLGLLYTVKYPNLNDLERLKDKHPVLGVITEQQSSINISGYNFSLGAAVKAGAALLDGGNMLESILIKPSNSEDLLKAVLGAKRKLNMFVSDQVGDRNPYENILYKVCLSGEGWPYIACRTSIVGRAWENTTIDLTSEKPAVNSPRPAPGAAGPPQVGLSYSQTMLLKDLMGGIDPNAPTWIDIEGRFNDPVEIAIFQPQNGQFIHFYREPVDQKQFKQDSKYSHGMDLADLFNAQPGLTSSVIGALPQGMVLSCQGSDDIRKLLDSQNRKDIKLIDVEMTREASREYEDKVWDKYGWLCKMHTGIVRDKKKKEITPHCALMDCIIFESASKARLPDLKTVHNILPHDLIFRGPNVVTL
Test: qHTS for Inhibitors of the Functional Ribonucleoprotein Complex (vRNP) of Lymphocytic Choriomeningitis Arenaviruses (LCMV): LCMV Primary Screen - GLuc reporter signal (AID 1347086); also: nearly all actives have a fitted effect of over 70% in size
Conditions: LCMV minigenome vRNP cell assay, Gaussia luciferase reporter; series mostly up to 57.5 µM; activity change, negative = inhibition: at the top concentration
With `CCCCOCCOCCOCc1cc2c(cc1CCC)OCO2` the Potency was “inactive”.
In the case of `CN(C)CCC=C1c2ccccc2CCc2ccccc21`, the Potency is reported as “inactive”.
With `CN/C(=C\[N+](=O)[O-])NCCSCc1ccc(CN(C)C)o1` the Potency was “inactive”.
With `CC[C@@]1(O)C(=O)OCc2c1cc1n(c2=O)Cc2cc3c(CN(C)C)c(O)ccc3nc2-1` the Potency was 2.82 µM (active) and 3.06 µM (active).
With `CCCCC1=NC2(CCCC2)C(=O)N1Cc1ccc(-c2ccccc2-c2nn[nH]n2)cc1` the “activity change, negative = inhibition” value was -79.8%.
With `COc1ccc([C@@H]2Sc3ccccc3N(CCN(C)C)C(=O)[C@@H]2OC(C)=O)cc1` the Potency was “inactive”.
With `CN(C)CCOC(c1ccc(Cl)cc1)c1ccccn1` (stereo unspecified) the “activity change, negative = inhibition” value was -14%.
With `CCCCCOC(=O)Nc1nc(=O)n([C@@H]2O[C@H](C)[C@@H](O)[C@H]2O)cc1F` the “activity change, negative = inhibition” value was 14.8%.
In the case of `O[C@@H](c1cc(C(F)(F)F)nc2c(C(F)(F)F)cccc12)[C@H]1CCCCN1`, the “activity change, negative = inhibition” value is reported as -56.2%.
With `C=C[C@H]1CN2CC[C@H]1C[C@@H]2[C@@H](O)c1ccnc2ccc(OC)cc12` the “activity change, negative = inhibition” value was 1.36%.
With `Cc1cccc(C)c1OCC(C)N` (stereo unspecified) the Potency was “inactive”.
In the case of `Cc1ccc(S(=O)(=O)NC(=O)NN2CCCCCC2)cc1`, the Potency is reported as “inactive”.
In the case of `O=C(O)c1cn(C2CC2)c2cc(N3CCNCC3)c(F)cc2c1=O`, the Potency is reported as “inactive”.
For `CCN(CCO)CCCC(C)Nc1ccnc2cc(Cl)ccc12` (stereo unspecified), the Potency was “inactive”.
For `CN1C(=O)CC(C)(c2ccccc2)C1=O` (stereo unspecified), the “activity change, negative = inhibition” value was 4.46%.
With `CC[C@@H](CO)NCCN[C@@H](CC)CO` the “activity change, negative = inhibition” value was 1.67%.
In the case of `CCC(=O)O[C@H]1[C@H](O[C@@H]2[C@@H](C)[C@H](O[C@H]3C[C@@](C)(OC)[C@@H](O)[C@H](C)O3)[C@@H](C)C(=O)O[C@H](CC)[C@@](C)(O)[C@H](O)[C@@H](C)C(=O)[C@H](C)C[C@@]2(C)O)O[C@H](C)C[C@@H]1N(C)C`, the “activity change, negative = inhibition” value is reported as 24.8%.
With `Cc1ncc([N+](=O)[O-])n1CCO` the Potency was “inactive”.
For `N[C@@H](C(=O)N[C@@H]1C(=O)N2C(C(=O)O)=C(Cl)CS[C@H]12)c1ccccc1`, the Potency was “inactive”.
With `CCn1cc(C(=O)O)c(=O)c2cc(F)c(N3CCNCC3)cc21` the Potency was “inactive”.
In the case of `Cc1ccc(O)c([C@H](CCN(C(C)C)C(C)C)c2ccccc2)c1`, the “activity change, negative = inhibition” value is reported as 8.25%.
In the case of `N=c1nc(N2CCCCC2)cc(N)n1O`, the Potency is reported as “inactive”.
With `Cc1c2oc3c(C)ccc(C(=O)N[C@@H]4C(=O)N[C@H](C(C)C)C(=O)N5CCC[C@H]5C(=O)N(C)CC(=O)N(C)[C@@H](C(C)C)C(=O)O[C@@H]4C)c3nc-2c(C(=O)N[C@@H]2C(=O)N[C@H](C(C)C)C(=O)N3CCC[C@H]3C(=O)N(C)CC(=O)N(C)[C@@H](C(C)C)C(=O)O[C@@H]2C)c(N)c1=O` (I: T[dV]P[Sar][NMeV] / II: T[dV]P[Sar][NMeV]; ester I:1-I:C, II:1-II:C; linker I:N-II:N via Actinocin(9to1)) the “activity change, negative = inhibition” value was -85.5%.
For `CN1CC(=O)N/C1=N/C(=O)Nc1cccc(Cl)c1`, the Potency was “inactive”.
In the case of `Cc1oncc1C(=O)Nc1ccc(C(F)(F)F)cc1`, the “activity change, negative = inhibition” value is reported as -71.2%.
In the case of `C[C@H]1O[C@H](O[C@H]2[C@H](O)[C@@H](O)[C@@H](O[C@H]3[C@H](O)[C@@H](O)[C@H](O)O[C@@H]3CO)O[C@@H]2CO)[C@H](O)[C@@H](O)[C@@H]1N[C@H]1C=C(CO)[C@@H](O)[C@H](O)[C@H]1O`, the “activity change, negative = inhibition” value is reported as 58.8%.
With `COC(=O)[C@H]1[C@H]2C[C@@H]3c4[nH]c5cc(OC)ccc5c4CCN3C[C@H]2C[C@@H](OC(=O)c2cc(OC)c(OC)c(OC)c2)[C@@H]1OC` the “activity change, negative = inhibition” value was 0.0709%.
For `CC[C@@H]([C@H](C)O)n1ncn(-c2ccc(N3CCN(c4ccc(OC[C@@H]5CO[C@@](Cn6cncn6)(c6ccc(F)cc6F)C5)cc4)CC3)cc2)c1=O`, the “activity change, negative = inhibition” value was 3.57%.
In the case of `CC1(C)S[C@@H]2[C@H](NC(=O)C(C(=O)O)c3ccccc3)C(=O)N2[C@H]1C(=O)O` (stereo partly specified), the “activity change, negative = inhibition” value is reported as 1.03%.
With `C=C(CC)C(=O)c1ccc(OCC(=O)O)c(Cl)c1Cl` the “activity change, negative = inhibition” value was -23.8%.
For `CC1=NS(=O)(=O)c2cc(Cl)ccc2N1`, the Potency was “inactive”.
In the case of `OC(CCN1CCCC1)(c1ccccc1)C1CCCCC1` (stereo unspecified), the “activity change, negative = inhibition” value is reported as -0.291%.
In the case of `COc1ccccc1OCCNCC(O)COc1cccc2[nH]c3ccccc3c12` (stereo unspecified), the Potency is reported as “inactive”.
In the case of `NC(=O)N1c2ccccc2CC(=O)c2ccccc21`, the Potency is reported as “inactive”.
For `CC(C)C[C@H](NC(=O)[C@H](CCc1ccccc1)NC(=O)CN1CCOCC1)C(=O)N[C@@H](Cc1ccccc1)C(=O)N[C@@H](CC(C)C)C(=O)[C@@]1(C)CO1`, the Potency was 385 nM (active).
With `O=C(O)CCCc1ccccc1` the “activity change, negative = inhibition” value was 5.75%.
For `CN(C)C(=N)N=C(N)N`, the Potency was “inactive”.
For `CCCC(=O)Nc1ccc(OCC(O)CNC(C)C)c(C(C)=O)c1` (stereo unspecified), the “activity change, negative = inhibition” value was 9.65%.
